A short description of test [1]: NCI Yeast Anticancer Drug Screen. Data for the rad50 strain (AID 155).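 Also: 0% = growth of vehicle-only cultures of the same strain.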 To be noted: S. cerevisiae rad50 strain growth inhibition; at 50.0 µM; hits give high values. The method, boiled down: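 Relative growth inhibition (compound vs vehicle) was measured in yeast with a defined repair-gene alteration.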
Test [2] in a line: NCI Yeast Anticancer Drug Screen. Data for the mec2-1 strain (AID 157). The settings on record: S. cerevisiae mec2-1 strain, at 50.0 µM, hits give high values. A digest of the protocol: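 Readout is yeast growth inhibition, normalised to vehicle-treated controls, in the mec2-1 strain exposed to compound.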
Test [3] is described as follows: NCI Yeast Anticancer Drug Screen. Data for the sgs1 mgt1 strain (AID 161).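 Also: 0% = growth of cultures given vehicle only.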 To be noted: S. cerevisiae sgs1 mgt1 strain, at 50.0 µM, hits give high values. A digest of the protocol:
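Growth of a repair-deficient yeast mutant was monitored after compound treatment and expressed as inhibition relative to vehicle-treated cultures.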

Test [4] can be described thus: NCI Yeast Anticancer Drug Screen. Data for the cln2 rad14 strain (AID 165).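 Also: 0% = growth equal to vehicle treated cultures.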 To be noted: S. cerevisiae cln2 rad14 strain, at 50.0 µM, hits give high values. A digest of the protocol: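 Relative to vehicle controls, growth inhibition of compound-treated cln2 rad14 yeast was recorded.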
Test [5] is described as follows: NCI Yeast Anticancer Drug Screen. Data for the bub3 strain (AID 167). The settings on record: S. cerevisiae bub3 mutant strain, at 50.0 µM, hits give high values. A digest of the protocol: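 Screening used yeast with an engineered genetic alteration affecting cell cycle control. Compound-exposed cultures were compared with vehicle cultures, and reduced growth was taken as inhibition.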

Test [6] in a line: NCI Yeast Anticancer Drug Screen. Data for the mlh1 rad18 strain (AID 175). To be noted: S. cerevisiae mlh1 rad18 strain growth inhibition; at 50.0 µM; hits give high values. The method, boiled down:
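Test agents were incubated with a yeast strain of defined genotype (DNA damage repair defect). Inhibition of growth was derived by comparison with vehicle-exposed cultures.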

This is part of a sample that, as a whole, favours compounds with a hit. Of some 79,000 tested, about 15% had one in any assay. A number with no mark means an inactive call. Activity calls are given as the source filed them. Rule as the data show it: active = growth inhibition above about 70%; inactive = the rest.

Turning to `COc1ccc2cc1Oc1ccc(cc1)CC1=NCCc3cc(OC)c(OC)c(c31)Oc1cc3c(cc1OC)CCN(C)C3C2` (stereo unspecified), the growth inhibition in test [1] was -8.75%; in test [2], -14.6%; in test [3], -12.4%; in test [4], 4.5%; in test [5], 3.15%; in test [6] it was 9.4%.

For `CCCc1cc(=O)[nH]c(=S)[nH]1`, the growth inhibition in test [1] was 34.6%; in test [2] it was -8.25%; in test [3], 1.7%; in test [4] it was 15.8%; in test [5], 11.2%; in test [6], 15.8%.

Consider `CCCCC(CCc1ccccc1)C(=O)NCC` (stereo unspecified), for which the growth inhibition in test [1] is -5.1%; in test [2], -11.6%; in test [3], -18.4%; in test [4], -11%; in test [5], -12.3%; in test [6], 5.1%.

In the case of `O=C1c2cc([N+](=O)[O-])sc2C(=O)c2ccsc21`, the growth inhibition in test [1] is 88.6% (active); in test [2], 89.3% (active); in test [3] it was 91.2% (active); in test [4], 90.2% (active); in test [5], 91.1% (active); in test [6], 90.7% (active).

With `CS(=O)(=O)CC(O)c1ccccc1` (stereo unspecified), the growth inhibition in test [1] is 4.8%; in test [2], -3.2%; in test [3], 2.95%; in test [4], -12.7%; in test [5], 6.65%; in test [6] it was -21.4%.

On to `O=[N+]([O-])c1cc(O)ccc1O`, for which the growth inhibition in test [1] is 5.4%; in test [2], 5.45%; in test [3], 0%; in test [4], -10.7%; in test [5] it was -1%; in test [6] it was 12%.

On to `C=COS(=O)O`, for which the growth inhibition in test [1] is -0.65%; in test [2], -3.45%; in test [3], -4.85%; in test [4] it was -6.7%; in test [5] it was 12.3%; in test [6], -0.15%.

Take `N/C(=N\OC(=O)Nc1cccc(Cl)c1)C(Cl)(Cl)Cl`: the growth inhibition in test [1] is 96.8% (active); in test [2] it was 99.5% (active); in test [3], 99.5% (active); in test [4], 96.3% (active); in test [5], 99.2% (active); in test [6], 99% (active).

In the case of `O=C(Nc1cccc([N+](=O)[O-])c1)c1ccccc1Cl`, the growth inhibition in test [1] is -0.65%; in test [2] it was 16.1%; in test [3], 1.85%; in test [4], 0.8%; in test [5], 12.9%; in test [6] it was 8.75%.

Consider `O=C(Nc1ccccc1)Sc1ccc(Cl)cc1`, for which the growth inhibition in test [1] was -12.2%; in test [2] it was -13.2%; in test [3], -22.5%; in test [4] it was -20.1%; in test [5], 3.15%; in test [6], 2.85%.

For `CC(=O)C1=CN(C)c2ccccc2S1`, the growth inhibition in test [1] was 29.6%; in test [2], 1.75%; in test [3], 12.2%; in test [4], -2.55%; in test [5], -12.8%; in test [6] it was 6.15%.

For `CN(C)C(=O)Nc1cccc(OC(=O)NC2CC2)c1`, the growth inhibition is 4.4% in test [1]; 16.9% in test [2]; 26.9% in test [3]; -8.35% in test [4]; 19.8% in test [5]; -4.1% in test [6].

Regarding `CC(C)=CCCC(=O)C(c1nc2n(c1O)C(=N)N=N2)c1nc2n(c1O)C(=N)N=N2` (stereo unspecified), the growth inhibition is 12.1% in test [1]; 7.65% in test [2]; 2.1% in test [3]; 7.9% in test [4]; 5.55% in test [5]; 20.6% in test [6].

Regarding `COc1cc(N)c(OC)nn1`, the growth inhibition in test [1] was -1.1%; in test [2] it was 9.4%; in test [3], 3.15%; in test [4] it was -14.8%; in test [5] it was 11.3%; in test [6] it was -10.4%.

Turning to `Cc1c(Cl)c(N)c(Cl)c(Cl)c1Cl`, the growth inhibition in test [1] was 15.7%; in test [2] it was -4.5%; in test [3], 19.1%; in test [4], -7.3%; in test [5], 28.6%; in test [6], 8.75%.

As for `COc1cc(/C=C/c2ccnnc2)cc(OC)c1OC`, the growth inhibition is -9.2% in test [1]; 15.3% in test [2]; 16.8% in test [3]; -0.35% in test [4]; 15.3% in test [5]; -34.6% in test [6].

For `CCOC(=O)CCC(NC(=O)c1ccc(N(C)C=O)cc1)C(=O)OCC` (stereo unspecified), the growth inhibition in test [1] is 10.9%; in test [2], -6.8%; in test [3], -0.55%; in test [4], -6.8%; in test [5], 6.45%; in test [6], 12.3%.

Consider `ClC1=Cc2cccc3cccc1c23`, for which the growth inhibition was 1.55% in test [1]; 6.15% in test [2]; 0.2% in test [3]; 2.5% in test [4]; 12.4% in test [5]; 3.8% in test [6].

Turning to `Cc1c(C)c(C)c(S(=O)(=O)NCCNS(=O)(=O)c2c(C)c(C)c(C)c(C)c2C)c(C)c1C`, the growth inhibition in test [1] was 5.7%; in test [2], -16.4%; in test [3] it was -0.7%; in test [4] it was 15.3%; in test [5], -2.5%; in test [6], 1.7%.

`CCN(CC)Cc1ccccc1COC(=O)/C=C/c1ccccc1`: the growth inhibition in test [1] was 9.8%; in test [2] it was 13.3%; in test [3], 11.6%; in test [4], 7.1%; in test [5], 12.9%; in test [6] it was 13.9%.

Consider `COC(c1ccc(C(C)(C)C)cc1)(c1ccc(C(C)(C)C)cc1)c1cc(C(O)(c2cc(C(OC)(c3ccc(C(C)(C)C)cc3)c3ccc(C(C)(C)C)cc3)c(C)cc2C)c2cc(C(OC)(c3ccc(C(C)(C)C)cc3)c3ccc(C(C)(C)C)cc3)c(C)cc2C)c(C)cc1C`, for which the growth inhibition was -26.8% in test [1]; -12.7% in test [2]; -12.8% in test [3]; 13.8% in test [4]; -17.8% in test [5]; -9.05% in test [6].

Source of the values: PubChem BioAssay (NCI).
